Only some compounds are listed: those with a hit (about 19% of all), similar ones and a draw of the others.
SW480 rerep: induces DNA re-replication in SW480 colon adenocarcinoma cells | SW480 DNA re-replication, Hoechst DNA content imaging, 48 h | Potency, µM (doses to about 46.1 µM), for inactives: top-dose re-replication activation, actives largely listed as activators | 340,000 tested, 1.8% active | AID 624297; note: potency is the fitted concentration of half-maximal effect; % of control where 0% means no effect; nearly all actives have a fitted effect of over 55% in size
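SW480 cells exposed to compounds for 48 hr at 37 C, 5% CO2, then Hoechst-stained 40 min. Nuclear DNA content imaged by fluorescence scanning (405 nm excitation, 500-530 nm emission); re-replication scored as increased high-intensity nuclei.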
TDP1 cell CPT: growth inhibition of DT40 Tdp1-/-;hTDP1 cells with camptothecin (screen for TDP1 inhibitors); chicken DT40 Tdp1-/-;hTDP1 cells + 20 nM CPT, ATP luminescence, 48 h; Potency, µM (series often up to 46.2 µM), for inactives: top-dose activity change, negative = growth inhibition, most hits filed as inhibitors; 420,000 tested, 12% active; AID 686979; note: potency is the fitted concentration of half-maximal effect; % is set by controls: 0 for no effect and ±100 for the full control effect; nearly all actives have a fitted effect of over 55% in size
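Cell growth measured by CellTiter-Glo luminescence after a minimum 48 h, 37 C compound exposure with 20 nM CPT in Tdp1-knockout DT40 cells stably expressing hTDP1, seeded 400/well; qHTS titration format.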
IL1B secr inh: blocks inflammasome-driven IL-1 beta release; THP-1 LPS/ATP IL-1B secretion, AlphaLISA, 16 h; stronger effect = lower value; activity change, % at 57.5 µM; 360,000 tested, 4.7% active; in the data active = activity change below about -50%; inconclusive = mostly about -30% to -49%; note: % is set by controls: 0 for no effect and ±100 for the full control effect
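THP-1 cells pretreated 1 hr with compounds (up to 57.5 uM final), then stimulated with LPS (250 ng/mL final) plus ATP (1.25 mM final); secreted IL-1B measured by AlphaLISA after 16 hr, decreased signal indicating inhibition.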
BCR signal inh: inhibitors of chronic active B-cell receptor signaling | ABC-DLBCL IkBa-CBG/CBR reporter, luminescence ratio, 4 h | Potency, µM (doses to about 46.1 µM), for inactives: top-dose activity change, negative = inhibition, most hits filed as inhibitors | 340,000 tested, 0.05% active; active = well fitted inhibition curve with a large enough effect in the signal ratio, with a control signal flat, not every such curve was filed as active; inconclusive = small, poorly fitted or top-dose-only effect, or effect the other way, or a change in a side signal; the % refers to the signal ratio;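 note: potency is the fitted concentration of half-maximal effect; plate controls were basal doxycycline-induced cells for no effect and cells given 10 µM MG132 for full effect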
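Doxycycline induced both beetle luciferases in TMD8 lymphoma cells; IKK-driven degradation limits the IkappaBalpha-fused green signal, while red luminescence normalises for cell number and nonspecific effects. Compounds tested up to 46 uM, 4 hrs.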
MCF10A rereplic: inducers of DNA re-replication in MCF 10A breast cells. MCF 10A DNA re-replication, Hoechst nuclear intensity, 48 h. Potency, µM (series often up to 46.1 µM), without a hit: top-dose activity, positive = re-replication, hits mostly activators. 350,000 tested, 2.9% active. AID 624296; note: potency is the fitted concentration of half-maximal effect; % of control where 0% means no effect; nearly all actives have a fitted effect of over 50% in size
TDP1 cell noCPT: qHTS for Inhibitors of human tyrosyl-DNA phosphodiesterase 1 (TDP1): qHTS in cells in absence of CPT. DT40 Tdp1-/- hTDP1 cells, no CPT, ATP luminescence, 48 h. Potency, µM (series often up to 46.2 µM), for the others: top-dose activity change, negative = growth inhibition, actives largely listed as inhibitors. 420,000 tested, 15% active; note: potency is the fitted concentration of half-maximal effect; % is set by controls: 0 for no effect and ±100 for the full control effect; nearly all actives have a fitted effect of over 55% in size
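Growth kinetics read by CellTiter-Glo luminescence after ≥48 hr at 37 °C. Cells: DT40 Tdp1-/- stably carrying human TDP1, 400 per well, compound exposure in the absence of CPT (DMSO vehicle).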
* hit, by the source's call; ? = inconclusive; nt = no result given; ! = a repeat was not active. Unless noted, calls come from the whole dose curve; as a rule, active = well fitted curve in the direction sought with a large enough effect; inconclusive = small, poorly fitted or top-dose-only effect, or another doubt; inactive = no such curve, though single readings can be large; an effect the other way counts as inactive or inconclusive.

SMILES | SW480 rerep | TDP1 cell CPT | IL1B secr inh | BCR signal inh | MCF10A rereplic | TDP1 cell noCPT
CCN(CC(=O)NC(C)C)C(=O)Cc1ccc(C)c(C)c1 | -9.6% | 0.6% | 10.6 | 3.1% | -1.9% | -23.1%
O=[N+]([O-])c1cccc(S(=O)(=O)Nc2ccccn2)c1 | nt | -3.7% | -13.1 | nt | nt | 1.9%
Cc1cccc(OCc2nn[nH]n2)c1C | -0.7% | 24.7% | 2.9 | 3.1% | 10.3% | -3.9%
CS(=O)(=O)c1ccc2nc(NC(=O)c3ccccc3Br)sc2c1 | -5.7% | -18.3% | -11.9 | ? | -10.6% | -29.0%
CCCNC(=O)CCc1c(C)nc2nc(CNC(=O)c3ccccc3)nn2c1C | nt | 13.8% | nt | nt | nt | -4.0%
COc1ccc(-c2cnc3c(NC=O)cc(-c4ccoc4)cn23)cc1OC | nt | 5.17µM* | -22.6 | nt | nt | 2.91µM*
CCn1c(CC(=O)Nc2ccccc2F)nnc1SCC(=O)NC1=NCCS1 | nt | ? | 5.7 | nt | nt | ?
COc1ccc(-c2cc(C(=O)NCc3cccc(C(F)(F)F)c3)[nH]n2)c(C)c1 | nt | 25.9µM* | -9.1 | nt | nt | ?
Cc1cccn2c(=O)c3cc(C#N)c(=O)n(Cc4cccnc4)c3nc12 | 8.2µM* | -22.0% | -11.7 | 3.9% | 2.59µM* | -18.7%
NC(CCC(=O)NC(CCSC(CC(=O)O)C(=O)O)C(=O)NCC(=O)O)C(=O)O (stereo unspecified) | nt | -7.1% | nt | nt | nt | -3.7%
CNc1cncc(-c2ccc(OC)cc2)n1 | nt | -7.6% | -6.3 | nt | nt | -23.2%
C/C(=N\NC(=O)c1cc2c(s1)CCC(C)C2)c1ccncc1 (stereo unspecified) | -3.6% | ? | 0.0 | ? | 14.6µM* | ?
Cc1c(CC(=O)O)c(=O)oc2c(C)c3occ(-c4ccc(Br)cc4)c3cc12 | -8.7% | -8.3% | 0.9 | ? | ? | 16.4µM*
Cc1scc(-c2n[nH]c(=S)n2Cc2ccccc2)c1C | -5.7% | -22.8% | 26.1 | -5.3% | -3.8% | -5.1%
Cc1ccc(CN2CCc3nc(Nc4ccc5c(c4)OCCO5)ncc3C2)cc1 | nt | ? | nt | nt | nt | 20.6µM*
C[C@@H](CO)NC(=O)c1nc[nH]c1C(=O)N[C@H](C)c1ccccc1 | nt | 2.5% | -3.7 | nt | nt | -1.5%
CC(=O)N/C(=C\c1ccccc1)C(=O)OCC(=O)Nc1ccc(C)c(S(=O)(=O)N(C)C)c1 | 5.8µM* | -20.7% | -3.0 | ? | 6.7% | 5.8%
O=C(NCCNCc1cccc(Cl)c1)c1ccco1 | 1.6% | 8.4% | 9.1 | nt | 10.1% | -6.5%
C#CCNC(=O)C1CCN(c2ccc(S(=O)(=O)N3CCOCC3)cc2Cl)CC1 | 9.3% | -15.0% | 10.1 | -3.1% | 3.4% | ?
CCOc1ccc(Br)cc1S(=O)(=O)NC1CC(C)(C)NC(C)(C)C1 | 0.517µM* | -17.5% | -11.5 | -2.5% | 12.8% | 1.6%
Cc1ccc(S(=O)(=O)N2CCC(C(=O)N3CCc4ccccc43)CC2)cc1C | 3.5% | ? | -2.0 | -2.3% | 3.4% | 18.4µM*
O=C(Nc1cccc(-c2nc3ccccc3[nH]2)c1)c1ccccn1 | -6.6% | 18.4µM* | -17.4 | ? | ? | 13µM*
Cc1nc(NCCc2ccc(S(N)(=O)=O)cc2)c2c(C)c(C)sc2n1 | 3.3% | 16.4µM* | -2.4 | 1.2% | 8.7% | 14.6µM*
Cc1ccc(C(=O)OCC(=O)NNC(=O)c2ccc([N+](=O)[O-])cc2)o1 | 1.4% | -5.4% | 5.0 | -3.1% | -1.4% | -10.6%
